Measured values from PubChem BioAssay (NCI).
About 83,000 compounds went through this panel and 20% of them were active in at least one assay; those are over-represented in the sample as a whole.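 Values shown are percent growth following 48 h exposure of cells in 96-well plates to a single concentration of compound; below 10 was considered active.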 Unmarked numbers belong to inactive results. Activity calls are given as the source filed them.

These molecules were tested on NCI-H226 lung (assay: NCI-60 one-dose screen, 48 h (100 = growth as untreated, 0 = no growth, -100 = all killed)). Conditions: 10 µM unless noted.
Procedure: Growth inhibition of the NCI-H226 human Non-Small Cell Lung tumor cell line is measured as a screen for anti-cancer activity. Cells are grown in 96 well plates and exposed to the test compound for 48 hours. Compounds are tested at a single concentration, which is 10^-5 M for most compounds. The reported endpoint is percent growth (GI% or GIPRCNT), where numbers from 0 - 100% represent growth inhibition, and numbers from -100% - 0 represent cell death. For example, a value of 40 represents 60% growth inhibition. A value of 0 means no net growth occurred over the course of the experiment. A value of -40 indicates 40% of cells at the beginning of the experiment died by the end of the experiment. A value of -100 means all cells are dead at the end of the experiment.
NCI-60 Human Tumor Cell Lines Screen was performed using the standard one-dose NCI protocol, which is described in more detail at https://dtp.cancer.gov/discovery_development/nci-60/default.htm.
Compounds with GIPRCNT values below 10 were considered active. Activity score was based on GIPRCNT using the following formula: […]
Score is 0 for GIPRCNT values of 100 or above, 50 for GIPRCNT values of 0, and 100 for GIPRCNT values of -100.
`CC(C)[C@H]1CCC2=C3CC[C@]45OC(=O)[C@@]6(CCC(C)(C)C[C@H]64)CC[C@@]5(C)[C@]3(C)CC[C@@]21C` showed a growth of 68.4% [100 µM]. For `O=C(CCCSc1nc(-c2ccccc2)cc(-c2ccccc2)n1)NO`, the growth was -6.97% (active). With `C=C(C)[C@@H]1CC[C@]2(C)[C@H](C(=O)C=C3[C@@H]4C[C@](C)(C(=O)N5CCN(C)CC5)CC[C@]4(C)CC[C@]32C)[C@@]1(C)CCC#N` the growth was -68.4% [100 µM] (active). `FC(F)(F)c1ccc2c(c1)Sc1ccccc1N2` gave a growth of 94%. With `Nc1cc(C(=O)O)[nH]c(=S)n1` the growth was 95.2%. Molecule `CSc1cccc([N+](=O)[O-])c1` has a growth of 104%. For `COc1ccc(C2CC(c3ccc4ccccc4c3)=NN2c2nc(O)c(C3=c4cc(OC)ccc4=NC3=O)s2)cc1` (stereo not given), the growth was -70.6% (active). With `COc1ccc2c(c1)C(C)Cc1c(Cl)ncnc1N2C` (stereo not given) the growth was -3.41% (active). With `O=C(Nc1cccc2cccnc12)c1cc(C(=O)c2ccc(Cl)cc2)n2ccc(-c3ccncc3)cc12` the growth was 91%. `O=C(Nc1ccc(Nc2ccncc2)cc1)c1ccc([N+](=O)[O-])cc1` showed a growth of 91.1%. `CC(C)[C@H]1COC(=O)N1[C@@H]1C(=O)N([C@@H](CCC(=O)N2CCN(C3CCCC3)CC2)C(=O)N[C@@H]2CCCc3ccccc32)[C@@H]1/C=C/c1cccc(Cl)c1` was tested, and the growth was 88.9%. In the case of `Cc1cc(C)nc(SCC(=O)Nc2cccc(N=Cc3ccccc3O)c2)n1`, the growth is reported as 93.8%. In the case of `CCCc1cc2cc(-n3nc(C)c4c3CC(C)(C)CC4=O)cc(NC3CCSCC3)c2c(=O)[nH]1`, the growth is reported as 90.2%. `C=C(C)[C@@H]1CC[C@]2(COCCC#N)CC[C@]3(C)[C@H](CC[C@@H]4[C@@](C)(CCCNCCC#N)[C@H](C(=C)C)CC[C@]43C)[C@@H]12` showed a growth of 42.6% [100 µM]. `Brc1ccc2c(c1)CN(C1CCCCC1)CO2` showed a growth of 91.3%. `CCCCCCNC(=O)Nc1ncnc2c1ncn2-c1ccccc1` was tested, and the growth was 93.8%. `O=C(O)c1cn(C2CC2)c2cc(N3CCN(Cc4c(O)ccc5ccccc45)CC3)c(F)cc2c1=O` was tested, and the growth was 6.89% (active). For `CCN(CC)CC(C)Nc1ccc(C)c2sc3ccccc3c(=O)c12` (stereo not given), the growth was 74.2%. For `CC[C@@](C)(NC(=O)[C@H](C)NC(=O)CCNC(=O)C(C)(C)NC(=O)[C@H](C)NC(=O)[C@@H]1CCCN1C(=O)[C@@](C)(CC)NC(=O)[C@H](Cc1ccccc1)NC(=O)C1CCCN1C(=O)C(C)(C)NC(=O)C1CCCN1C(=O)C(C)(C)NC(C)=O)C(=O)NCCC(=O)N[C@@H](CC(C)C)C(=O)NC(C)(C)C(=O)NCCC(=O)N[C@@H](CC(C)C)C(=O)NC(C)(C)C(=O)NC(C)(C)C(=O)N[C@@H](CC(C)C)C(=O)NCCC(=O)NCO` (stereo not given in full), the growth was -97% (active). Molecule `Nc1nnc(CSc2nnc3n(Cc4ccccc4)c(=O)c4c5c(sc4n23)CCCC5)s1` has a growth of 90.6%. `CSc1nc(=S)c2nc(SC)n(-c3ccccc3)c2[nH]1` showed a growth of 90.8%. `C[C@]12CCc3nc(Nc4ccccc4)sc3C1=CC[C@@H]1[C@@H]2CC[C@]2(C)/C(=N/NC(N)=S)CC[C@@H]12` gave a growth of 15.6%. Molecule `O=C(N=c1n(-c2ccccc2)nc2n1CCN2C1=NCCN1)c1ccc(Cl)cc1` has a growth of 93.3%. `N#CCCc1c[nH]c2ccccc12` was tested, and the growth was 90.3%. In the case of `CC1(C)CC[C@]23CC[C@]4(C)[C@H](CC[C@@H]5[C@@]6(C)C/C(=C/c7cccnc7)C(=O)C(C)(C)[C@@H]6CC[C@]54C)[C@H]2[C@H]1OC3=O`, the growth is reported as 24.6% [100 µM]. In the case of `COc1ccc(C2=C(c3cn(C)c4ccccc34)C(=O)OC2)cc1OC`, the growth is reported as 70.3%. Work on `C#CC(OC(=O)N(C)C)(c1ccccc1)c1ccc(F)cc1` (stereo not given) yielded a growth of 89.7%. In the case of `CC(C)=CCC[C@](C)(O)[C@H]1CC[C@]2(C)[C@@H]1CC[C@@H]1[C@@]3(C)CC/C(=N/O)C(C)(C)[C@@H]3CC[C@]12C`, the growth is reported as 11.3% [100 µM]. Molecule `CC(C)=CCC[C@](C)(O)[C@H]1CC[C@]2(C)[C@@H]1CC[C@@H]1[C@@]3(C)CC[C@H](OC(=O)CCC(=O)O)C(C)(C)[C@@H]3CC[C@]12C` has a growth of 27.4% [100 µM]. `C#CCNC(=O)CC[C@@H](C)[C@H]1CC[C@H]2[C@@H]3CC[C@@H]4CC(=O)CC[C@]4(C)[C@H]3CC[C@]12C` was tested, and the growth was -63.7% [100 µM] (active). `CC(=O)CC(=O)SC1=NCCS1` gave a growth of 112%. `CCc1cccc(Cl)c1` was tested, and the growth was 99.2%. `O=C(CSc1nc2ccc([N+](=O)[O-])cc2[nH]1)Nc1ccc(F)c(Cl)c1` was tested, and the growth was 7.74% (active). With `CN(C)c1cc(NN=C(c2ccc(O)cc2)c2ccc(O)cc2)c([N+](=O)[O-])cc1[N+](=O)[O-]` the growth was 98.7%. Work on `COc1ccc(-c2cc(-c3ccc(OC)c(OC)c3)nc(SCCCCCC(=O)NO)n2)cc1` yielded a growth of 95.2%. In the case of `C=C(C)[C@@H]1CC[C@]2(C(=O)OC)CC[C@]3(C)[C@H](CC[C@@H]4[C@@](C)(CCc5nn[nH]n5)[C@H](C(=C)C)CC[C@]43C)[C@@H]12`, the growth is reported as -19.9% [100 µM] (active). In the case of `COC(=O)c1c(C)[nH]c(/C=C2\N=C(c3ccc[nH]3)C=C2OC)c1C`, the growth is reported as -16% (active). For `CN(C)c1ccc(-c2ccc(-c3ccc(C(=N)N)cc3)s2)cc1`, the growth was 87.4%. With `N/C(=N\c1nc2ccccc2[nH]1)NC(=O)Cc1cccc2ccccc12` the growth was 88.7%. `Cc1cccc(C[C@H](NC(=O)Nc2ccc(Cl)cc2F)C(=O)N[C@@H]2C(=O)N3C[C@H](O)C[C@H]3C(=O)N3CCN(C)C[C@H]3C(=O)N[C@@H](C)C(=O)N3C[C@H](C)C[C@H]3C(=O)O[C@H]2C)c1` showed a growth of 45.2%.
